Screening data: PubChem, National Center for Advancing Translational Sciences (NCATS)
L3MBTL1 block: blocks human L3MBTL1; Q9Y468; AlphaScreen L3MBTL1–H3K9me1 peptide binding; Potency, µM (titrated, usually from 57.1 µM), without a hit: top-dose activity, negative = inhibition, hits mostly inhibitors; actives 0.66% (n = 230,000); note: % is set by controls: 0 for no effect and ±100 for the full control effect; nearly all actives have a fitted effect of over 60% in size
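L3MBTL1 (50 nM) pre-complexed 30 min with biotinylated H3(1-15)K9me1 peptide (75 nM), then compounds added for 30 min at room temperature; AlphaScreen streptavidin donor/nickel chelate acceptor beads (10 ug/mL final) read after 30 min dark incubation.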
JMJD2A Tudor: JMJD2A Tudor domain (human) inhibition | actives 4.4% (n = 390,000) | O75164 | AlphaScreen JMJD2A-Tudor / H3K4me3 peptide binding | AID 504339 | Potency, µM (top dose mostly 114 µM), inactives show at the top dose activity change, negative = inhibition, most hits filed as inhibitors; note: % is set by controls: 0 for no effect and ±100 for the full control effect; nearly all actives have a fitted effect of over 50% in size
BAZ2B block: blocks human BAZ2B; Q9UIF8; AlphaScreen BAZ2B-H3K14Ac peptide displacement; Potency, µM (titrated, usually from 114 µM), for the others: at the highest dose activity change, negative = inhibition, most hits filed as inhibitors; actives 4.4% (n = 360,000); AID 504333; note: % is set by controls: 0 for no effect and ±100 for the full control effect; nearly all actives have a fitted effect of over 60% in size
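Compounds, titrated to a top concentration of 110 uM, were incubated 30 min at room temperature with preformed BAZ2B/acetyl-K14 H3 peptide complex (50 nM each). Proximity signal was measured by AlphaScreen after 20 min with beads.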
G9a inh: inhibitors of human histone lysine methyltransferase G9a; Potency, µM (doses to about 102 µM), inactives show top-dose activity, negative = inhibition, hits mostly inhibitors; Q96KQ7; actives 8.8% (n = 350,000); G9a H3K9 monomethylation, AlphaScreen, 2 h; AID 504332; note: % is set by controls: 0 for no effect and ±100 for the full control effect; nearly all actives have a fitted effect of over 75% in size
Target sequence (Q96KQ7 913-1193 limits assumed): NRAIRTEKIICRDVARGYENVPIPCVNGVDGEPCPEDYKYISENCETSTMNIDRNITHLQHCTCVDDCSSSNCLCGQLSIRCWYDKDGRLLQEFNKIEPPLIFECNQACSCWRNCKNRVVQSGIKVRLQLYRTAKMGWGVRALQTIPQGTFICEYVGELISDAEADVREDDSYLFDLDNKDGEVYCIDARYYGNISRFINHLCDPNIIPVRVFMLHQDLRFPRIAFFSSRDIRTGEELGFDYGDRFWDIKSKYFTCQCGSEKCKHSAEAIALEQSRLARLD
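Using a bead-based AlphaScreen, monomethylated H3K9 product from 2 h room-temperature reactions (G9a 20 nM, peptide 500 nM, SAM 20 uM) was detected with 0.5 ug/mL rabbit anti-H3K9me1 antibody.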
HP1b binding inh: HP1-beta chromodomain-methylated histone interaction inhibition. P83916. AlphaScreen HP1-beta / biotin-H3K9me3 peptide binding. Potency, µM (titrated, usually from 114 µM), for the others: top-dose activity change, negative = inhibition, hits mostly inhibitors. actives 0.56% (n = 390,000). AID 540317; note: nearly all actives have a fitted effect of over 70% in size
Target sequence (P83916 whole entry, looked up): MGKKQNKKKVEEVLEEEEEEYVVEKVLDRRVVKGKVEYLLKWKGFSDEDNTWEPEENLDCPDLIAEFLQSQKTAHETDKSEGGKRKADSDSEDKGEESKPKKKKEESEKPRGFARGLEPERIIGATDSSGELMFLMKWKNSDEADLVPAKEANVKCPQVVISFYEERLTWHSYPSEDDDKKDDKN
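Compound inhibition of the preformed complex between 50 nM HP1-beta and 50 nM biotinylated H3K9me3 peptide was read by AlphaScreen. Buffer was PBS pH 7.4 with 0.01% Tween-20. Incubations ran 30 min at room temperature, with 10 ug/mL donor/acceptor beads.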
The depositor's hits bear a star; ? = inconclusive; . = no result shown; [ ] = remark or other dose. Rows were chosen to be rich in hits. Some 11% of all compounds tested hit in one or more screens of this group. Calls come from the whole dose curve; as a rule, active = well fitted inhibition curve with a large enough effect; inconclusive = small, poorly fitted or top-dose-only effect; inactive = no such curve, though single readings can be large or run the other way. Potency is the fitted concentration of half-maximal effect.

SMILES	L3MBTL1 block	JMJD2A Tudor	BAZ2B block	G9a inh	HP1b binding inh
CCOc1ccc(/C=C/C(=O)c2cc(Br)ccc(=O)c2O)cc1	-26.1%	50.1µM*	44.7µM*	7.94µM*	-54.6%
O=C(CSc1nnnn1-c1ccccc1)N1CCCc2ccccc21	.	3.0%	-1.0%	9.8%	31.2%
CNC(=O)c1sc(=S)n(-c2ccc(OC)cc2)c1N	-14.6%	-15.4%	-32.5%	5.3%	13.1%
COc1ccc(-n2c(CN3CCOCC3)nc3ccc([N+](=O)[O-])cc3c2=O)c(OC)c1	.	-24.0%	-27.7%	44.7µM*	25.7%
Cc1cc(N2CCCCC2)nc2ccc(NC(=O)/C=C/c3ccccc3OC(C)C)cc12	.	-21.2%	-17.8%	-30.5%[59 µM]	8.8%
O=C(Nc1nnc(-c2ccc(F)cc2)o1)C1CCCN1S(=O)(=O)c1cccs1 (configuration not stated)	-3.5%	44.7µM*	79.4µM*	?	34.9%
CC1(C)Cc2cccc(OCC(=O)NCCOc3ccccc3)c2O1	.	20µM*	-15.0%	-2.1%[59 µM]	-14.8%
COc1ccc([N+](=O)[O-])cc1N(CC(O)CN1CCCCC1)S(=O)(=O)c1ccccc1 (configuration not stated)	-9.0%	-16.3%	-13.4%	.	8.8%
COc1ccc(N2Cc3cccc(C(=O)Nc4ccc(C(C)C)cc4)c3C2=O)cc1	.	?	.	2.1%[59 µM]	4.8%
CC(C)(C)c1nnc(NC(=O)c2ccc3c(c2)OCO3)s1	.	89.1µM*	-30.3%	3.55µM*	?
COc1ccc(C2NCCc3c2[nH]c2ccccc32)cc1CN1CCc2cc(OC)c(OC)cc2C1C (configuration not stated)	.	-24.3%[11.4 µM]	?	44.7µM*	4.4%
Cc1cccc(/C=N/n2c(COc3ccccc3)n[nH]c2=S)c1	.	?	?	3.16µM*	4.4%
COc1ccc(Br)cc1C1NC(c2ccc3c(c2)OCO3)=CC(c2cc(Cl)ccc2O)N1 (configuration not stated)	.	89.1µM*	.	.	-8.7%
CCN(CC)CCCNC(=O)c1ccc2c(c1)sc1nc(-c3ccc(C)cc3)cn12	.	?	39.8µM*	11.2µM*	-9.9%
COc1cc(NS(=O)(=O)c2ccc3c(c2)CC(=O)N3)cc(OC)c1OC	.	-23.0%	.	0.355µM*	13.9%
Cc1cc(C(=O)CSc2cccc[n+]2[O-])c(C)n1-c1ccc(Br)cc1	-24.3%	.	50.1µM*	35.5µM*	.
COc1ccccc1N1CCN(S(=O)(=O)c2c(C(=O)N3CCOCC3)c(C)n(C)c2C)CC1	.	15.8µM*	-22.2%	-2.8%[59 µM]	-22.6%
C/C(=N\NC(N)=S)c1ccc2c(c1)OCCO2	-0.7%	-15.2%	-3.3%	.	9.2%
Cc1c(C)c(C)c(CN2CCSCC2)c(C)c1C	-6.1%	1.3%	-11.2%	2.4%	38.0%
CC1=CC(C)C(C[N+]2(C)CCCCC2)C(C)C1 (configuration not stated)	7.0%	-1.0%	?	25.1µM*	-4.5%
Cc1ccc(C)c(-n2c(N)c(C(N)=O)sc2=S)c1	23.0%	-32.2%	-4.8%	?	-17.1%
COc1ccccc1CNCc1cc(OC)c(OC)c(OC)c1	.	39.8µM*	79.4µM*	7.94µM*	70.8µM*
CCOc1ccc2nc(N3CCCC(C(=O)NCCCN4C(C)CCCC4C)C3)sc2c1 (configuration not stated)	.	-23.7%	?	39.8µM*	40.6%
CCCCN(CCCNC(=O)CN1C(=O)COc2ccc(S(=O)(=O)N3CCC(C)CC3)cc21)Cc1ccccc1	.	-7.8%	-14.3%[57.1 µM]	9.6%	34.5%
COc1cc2c(cc1OC)C(C)N(CC(=O)Nc1ccc(S(=O)(=O)N3CCCC3)cc1)CC2 (configuration not stated)	.	-16.5%	-33.0%	39.8µM*	4.6%
SMILES	L3MBTL1 block	JMJD2A Tudor	BAZ2B block	G9a inh	HP1b binding inh
O=C(CSCc1cccc(F)c1)NCc1ccccc1	.	-1.7%	-2.0%	29.6%	20.0%
O=C(Nc1nccs1)c1ccc2nccnc2c1	-4.4%	79.4µM*	-2.1%	-12.3%	-22.2%
CCC(=O)Nc1ccc(-c2csc(NNC(C)=O)n2)cc1	6.3%	-8.4%	-27.2%	14.1µM*	23.9%
Cc1ccc(C)c(Nc2cc(C(=O)NC3CCCCC3)c3ccccc3n2)c1	.	-12.3%	.	-5.8%[59 µM]	16.8%
CCCCC(=O)Nc1ccc(C(=O)OCc2cc(=O)n3ccsc3n2)cc1	.	-8.9%	-13.5%	25.5%[59 µM]	31.0%
CCOc1cc(/C=C(\C#N)C(=O)Nc2cccc(C(=O)O)c2)ccc1OCc1ccc(Br)cc1	.	?	56.2µM*	44.7µM*	?
O=C(O)c1cccc(-n2c(/C=C/c3cccc([N+](=O)[O-])c3)nc3ccccc3c2=O)c1	.	-14.7%	-37.0%	1.8%[0.501 µM]	-1.3%
CC(Sc1nc(-c2ccccc2)cc(C(F)(F)F)n1)C(=O)Nc1sc2c(c1C#N)CCC2 (configuration not stated)	-7.1%	-23.1%	-18.1%[57.1 µM]	39.8µM*	-22.4%
CN1CCN(c2ncc3c(n2)CCN(Cc2ccccc2Cl)C3)CC1	.	79.4µM*	?	?	-10.4%
Cc1ccccc1-c1nc(CS(=O)CC(=O)NC2CCCC2)c(C)o1 (configuration not stated)	.	11.7%	-16.4%	79.4µM*	32.5%
Cc1ccc2oc3c(c(=O)c2c1)C(c1ccc(O)cc1)N(c1nc(C)c(C)s1)C3=O (configuration not stated)	.	-6.2%	-0.2%	11.7%[59 µM]	7.8%
CC(Oc1ccc2ccc(=O)oc2c1)C(=O)NC1CC(C)(C)NC(C)(C)C1 (configuration not stated)	.	-11.0%	-4.8%	?	49.8%
O=C(Nc1ccc(Nc2ccccc2)cc1)c1c(F)c(F)c(F)c(F)c1F	-8.9%	-25.2%	-11.2%	.	2.5%
Fc1ccc2c(c1)NC(c1ccncc1)=NC(c1cccs1)=N2	.	?	-36.0%	-28.0%[59 µM]	3.9%
COc1cc(C2Nc3ccccc3C(=O)N2c2ccccc2OC)ccc1O (configuration not stated)	.	-25.7%	?	-53.7%[2.33 µM]	6.5%
CCn1c(CSCc2ccc(Cl)cc2)n[nH]c1=S	.	56.2µM*	-6.7%	3.16µM*	14.1%
Oc1c(Br)cc(/C=N/n2c(-c3ccccc3)n[nH]c2=S)c(O)c1Br	1.6%	3.98µM*	-26.5%	0.398µM*	-15.5%
COc1ccccc1OCC(=O)Nc1nc2c(s1)CC(C)CC2 (configuration not stated)	.	-29.8%	-17.3%	-37.0%[59 µM]	15.1%
COc1ccc(C2Nc3ccccc3C(=O)N2c2ccc(Cl)cc2)cc1COc1ccc(NC(C)=O)cc1 (configuration not stated)	.	-23.8%[57.1 µM]	.	.	18.7%[57 µM]
CCc1ccc(NC(=O)c2sc3ncnc(N(C)C4CCCCC4)c3c2C)cc1	.	-15.3%	-6.9%	5.5%[59 µM]	30.4%
CCCOc1ccc(C2C(=O)N(C3CCCCCC3)CC(=O)N2Cc2ccc(OC)cc2)cc1OC (configuration not stated)	.	-19.6%	-12.0%	4.6%[59 µM]	9.8%
CC(C)C(=O)NC(=S)N1CCc2ccccc21	-4.4%	-15.7%	-6.3%	?	8.1%
Cc1ccc(/C=C2\SC(=S)N(Cc3ccccc3)C2=O)o1	-7.2%	14.1µM*	?	?	-21.5%
